Measured values from PubChem BioAssay AID1159580 (chemical genetic matrix, 2015).
In all, about 5,500 compounds went through this assay and about 2,000 (36%) were called active. About 18% were inconclusive and are not listed. Rule as the data show it: active = normalized growth mostly below about 0.91 (no sharp cut-off); inconclusive = no clear call, values can overlap the other calls; inactive = mostly above about 0.92. The list shows a part of the results.

Assay: chemical genetic growth profiling, strain panel (AID 1159580);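 also: tested at 20 µM; growth read once vehicle control cultures reached saturation at 30 °C; 1 = growth at the plate median or of vehicle wells; lower values mean less growth of the strain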
Settings: growth OD

Measured: normalized growth

C[C@H]1COc2c(N3CCN(C)CC3)c(F)cc3c(=O)c(C(=O)O)cn1c23
inactive: S. cerevisiae deletion strains, locus YJR075W, strain HOC1, stronger effect = lower value 0.991 | S. cerevisiae deletion strains, locus YKL009W, strain mrt4, stronger effect = lower value 1.01 | S. cerevisiae deletion strains, locus YKL068W, stronger effect = lower value 1 | S. cerevisiae deletion strains, locus YKL085W, strain MDH1 (second series), stronger effect = lower value 1.01 | S. cerevisiae deletion strains, locus YKL085W, strain MDH1, stronger effect = lower value 1.01 | S. cerevisiae deletion strains, locus YKL160W, strain elf1, stronger effect = lower value 1.01 | S. cerevisiae deletion strains, locus YKL190W, strain CNB1, stronger effect = lower value 0.998 | S. cerevisiae deletion strains, locus YKR001C, strain vps1, stronger effect = lower value 1.03 | S. cerevisiae deletion strains, locus YKR026C, strain gcn3, stronger effect = lower value 1.02 | S. cerevisiae deletion strains, locus YKR091W, strain srl3, stronger effect = lower value 1.03 | S. cerevisiae deletion strains, locus YLL001W, strain dnm1, stronger effect = lower value 1.04 | S. cerevisiae deletion strains, locus YLL026W, stronger effect = lower value 1.03 | S. cerevisiae deletion strains, locus YLL041C, strain sdh2, stronger effect = lower value 1.02 | S. cerevisiae deletion strains, locus YLR027C, strain aat2, stronger effect = lower value 1.03 | S. cerevisiae deletion strains, locus YLR039C, strain RIC1, stronger effect = lower value 1.01 | S. cerevisiae deletion strains, locus YLR058C, strain SHM2, stronger effect = lower value 1.01 | S. cerevisiae deletion strains, locus YLR102C, strain apc9, stronger effect = lower value 1.01 | S. cerevisiae deletion strains, locus YLR113W, strain HOG1, stronger effect = lower value 1.03 | S. cerevisiae deletion strains, locus YLR221C, strain rsa3, stronger effect = lower value 0.984 | S. cerevisiae deletion strains, locus YLR258W, strain gsy2, stronger effect = lower value 1.02 | S. cerevisiae deletion strains, locus YLR262C, strain YPT6 (second series), stronger effect = lower value 1.02 | S. cerevisiae deletion strains, locus YLR262C, strain YPT6, stronger effect = lower value 1.01 | S. cerevisiae deletion strains, locus YLR268W, strain sec22, stronger effect = lower value 1 | S. cerevisiae deletion strains, locus YLR320W, strain mms22, stronger effect = lower value 1.02 | S. cerevisiae deletion strains, locus YLR330W, strain CHS5, stronger effect = lower value 1 | S. cerevisiae deletion strains, locus YLR342W, strain FKS1 (second series), stronger effect = lower value 0.984 | S. cerevisiae deletion strains, locus YLR342W, strain FKS1, stronger effect = lower value 1.03 | S. cerevisiae deletion strains, locus YLR357W, strain rsc2, stronger effect = lower value 1.02 | S. cerevisiae deletion strains, locus YLR370C, strain arc18, stronger effect = lower value 1.03 | S. cerevisiae deletion strains, locus YLR371W, strain rom2, stronger effect = lower value 1 | S. cerevisiae deletion strains, locus YLR384C, strain iki3, stronger effect = lower value 1.03 | S. cerevisiae deletion strains, locus YLR418C, strain cdc73, stronger effect = lower value 1.02 | S. cerevisiae deletion strains, locus YML016C, strain PPZ1, stronger effect = lower value 1.01 | S. cerevisiae deletion strains, locus YML032C, strain rad52, stronger effect = lower value 0.965 | S. cerevisiae deletion strains, locus YML120C, strain ndi1, stronger effect = lower value 1.01 | S. cerevisiae deletion strains, locus YML124C, strain tub3, stronger effect = lower value 1.02 | S. cerevisiae deletion strains, locus YMR058W, strain fet3, stronger effect = lower value 1.02 | S. cerevisiae deletion strains, locus YMR078C, strain ctf18, stronger effect = lower value 1.02 | S. cerevisiae deletion strains, locus YMR125W, strain sto1, stronger effect = lower value 1.02 | S. cerevisiae deletion strains, locus YMR129W, stronger effect = lower value 1.03 | S. cerevisiae deletion strains, locus YMR205C, strain PFK2, stronger effect = lower value 0.985 | S. cerevisiae deletion strains, locus YMR223W, strain ubp8, stronger effect = lower value 1.01 | S. cerevisiae deletion strains, locus YMR231W, strain pep5, stronger effect = lower value 1.03 | S. cerevisiae deletion strains, locus YMR263W, strain SAP30, stronger effect = lower value 0.991 | S. cerevisiae deletion strains, locus YMR307W, strain GAS1, stronger effect = lower value 1.04 | S. cerevisiae deletion strains, locus YNL067W, strain RPL9B, stronger effect = lower value 1 | S. cerevisiae deletion strains, locus YNL071W, strain lat1, stronger effect = lower value 1 | S. cerevisiae deletion strains, locus YNL128W, strain TEP1, stronger effect = lower value 0.975 | S. cerevisiae deletion strains, locus YNL153C, strain GIM3, stronger effect = lower value 1 | S. cerevisiae deletion strains, locus YNL183C, strain NPR1, stronger effect = lower value 0.97 | S. cerevisiae deletion strains, locus YNL209W, strain ssb2, stronger effect = lower value 1.01 | S. cerevisiae deletion strains, locus YNL233W, strain BNI4, stronger effect = lower value 1.01 | S. cerevisiae deletion strains, locus YNL248C, strain rpa49, stronger effect = lower value 1.03 | S. cerevisiae deletion strains, locus YNL250W, strain rad50, stronger effect = lower value 1.01 | S. cerevisiae deletion strains, locus YNL271C, strain bni1, stronger effect = lower value 1.01 | S. cerevisiae deletion strains, locus YNL298W, strain CLA4, stronger effect = lower value 1.02 | S. cerevisiae deletion strains, locus YNL307C, strain MCK1, stronger effect = lower value 1.03 | S. cerevisiae deletion strains, locus YNL322C, strain KRE1 (second series), stronger effect = lower value 1.03 | S. cerevisiae deletion strains, locus YNL322C, strain KRE1, stronger effect = lower value 0.999 | S. cerevisiae deletion strains, locus YNR049C, strain mso1, stronger effect = lower value 1.01 | S. cerevisiae deletion strains, locus YNR052C, strain pop2, stronger effect = lower value 1.02 | S. cerevisiae deletion strains, locus YOL006C, strain TOP1, stronger effect = lower value 1.05 | S. cerevisiae deletion strains, locus YOL012C, strain htz1 0.78 | S. cerevisiae deletion strains, locus YOL147C, strain pex11, stronger effect = lower value 1.01 | S. cerevisiae deletion strains, locus YOR001W, strain rrp6, stronger effect = lower value 1.02 | S. cerevisiae deletion strains, locus YOR061W, strain CKA2, stronger effect = lower value 1.01 | S. cerevisiae deletion strains, locus YOR069W, strain VPS5, stronger effect = lower value 0.995 | S. cerevisiae deletion strains, locus YOR070C, strain gyp1, stronger effect = lower value 1.02 | S. cerevisiae deletion strains, locus YOR080W, strain dia2, stronger effect = lower value 1.04 | S. cerevisiae deletion strains, locus YOR083W, strain WHI5, stronger effect = lower value 1.03 | S. cerevisiae deletion strains, locus YOR106W, strain vam3, stronger effect = lower value 1.01 | S. cerevisiae deletion strains, locus YOR136W, strain idh2, stronger effect = lower value 1.02 | S. cerevisiae deletion strains, locus YOR144C, strain elg1, stronger effect = lower value 1.01 | S. cerevisiae deletion strains, locus YOR184W, strain ser1, stronger effect = lower value 1.02 | S. cerevisiae deletion strains, locus YOR231W, strain MKK1, stronger effect = lower value 0.996 | S. cerevisiae deletion strains, locus YOR265W, strain rbl2, stronger effect = lower value 1.03 | S. cerevisiae deletion strains, locus YOR270C, strain vph1, stronger effect = lower value 1.07 | S. cerevisiae deletion strains, locus YOR290C, strain snf2, stronger effect = lower value 1.03 | S. cerevisiae deletion strains, locus YOR316C, strain cot1, stronger effect = lower value 1.02 | S. cerevisiae deletion strains, locus YPL051W, strain arl3, stronger effect = lower value 1.03 | S. cerevisiae deletion strains, locus YPL055C, strain LGE1, stronger effect = lower value 0.997 | S. cerevisiae deletion strains, locus YPL078C, strain atp4, stronger effect = lower value 1.02 | S. cerevisiae deletion strains, locus YPL106C, strain sse1, stronger effect = lower value 0.991 | S. cerevisiae deletion strains, locus YPL240C, strain hsp82, stronger effect = lower value 1.01 | S. cerevisiae deletion strains, locus YPL241C, strain CIN2, stronger effect = lower value 1.01 | S. cerevisiae deletion strains, locus YPL256C, strain CLN2, stronger effect = lower value 0.958 | S. cerevisiae deletion strains, locus YPR119W, strain clb2, stronger effect = lower value 1.01 | S. cerevisiae deletion strains, locus YPR141C, strain kar3, stronger effect = lower value 1.02 | S. cerevisiae deletion strains, locus YPR163C, strain tif3, stronger effect = lower value 1.03 | S. cerevisiae deletion strains, locus YPR167C, strain met16, stronger effect = lower value 1.02 | S. cerevisiae deletion strains, strain wtn01, stronger effect = lower value 1.01 | S. cerevisiae strains, strain wild type, stronger effect = lower value 0.981
